Reference: the supplement of paper PMC7411054

Columns and labels:
Settings in all cases: treatment time: 24 h
[1] = system: HepG2-ACTB-RAB5A; experiment: lowest phenotypically active concentration; higher = less potent
Outline: (§1)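 Live-cell features were measured per well and normalised to solvent control wells after fifteen gene-edited A549, HepG2 and WPMY1 reporter lines had been treated for 24 h at 0.3, 1, 3 or 9 µM in four wells each. A condition was deviating when ≥3 of 4 wells sat beyond the 95th percentile of control Euclidean distances. It was reproducible when the median replicate Pearson correlation exceeded the 95th percentile of non-replicates. Phenotypic activity demanded both.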

[2] = system: HepG2-CANX-COX4; experiment: as above
Outline: as §1

[3] = system: HepG2-GM130-SQSTM1; experiment: as above
Outline: as §1

[4] = system: HepG2-TUBA1B-RELA; experiment: as above
Outline: as §1

[5] = system: WPMY1-ACTB-RAB5A; experiment: as above
Outline: as §1

[6] = system: WPMY1-CANX-COX4; experiment: as above
Outline: as §1

[7] = system: WPMY1-GM130-SQSTM1; experiment: as above
Outline: as §1

[8] = system: WPMY1-TP53BP1-CLTA; experiment: as above
Outline: as §1

[9] = system: WPMY1-TUBA1B-RELA; experiment: as above
Outline: as §1

[10] = system: WPMY1-ACTB-RAB5A; experiment: phenotypically active (imaging signature differs from DMSO and reproducible) at any of 0.3-9 uM (binary (1 = active, 0 = inactive)); higher = active
Outline: as §1

NC(=O)Nc1sc(-c2ccc(F)cc2)cc1C(N)=O
active: phenotypically active [10] 1
9 µM: lowest phenotypically active concentration [1] | lowest phenotypically active concentration [3] | lowest phenotypically active concentration [4] | lowest phenotypically active concentration [5] | lowest phenotypically active concentration [6] | lowest phenotypically active concentration [7] | lowest phenotypically active concentration [8] | lowest phenotypically active concentration [9]
3 µM: lowest phenotypically active concentration [2]

CC(C)(C)Nc1nc(Nc2ccc(C(N)=O)cc2)cc(N)c1C#N
9 µM: lowest phenotypically active concentration [6] | lowest phenotypically active concentration [9]
3 µM: lowest phenotypically active concentration [1] | lowest phenotypically active concentration [2] | lowest phenotypically active concentration [3] | lowest phenotypically active concentration [4] | lowest phenotypically active concentration [5] | lowest phenotypically active concentration [7] | lowest phenotypically active concentration [8]
active: phenotypically active [10] 1

CCOC(=O)CCNc1cc(N2CCc3ccccc3CC2)nc(-c2ccccn2)n1
9 µM: lowest phenotypically active concentration [5] | lowest phenotypically active concentration [6] | lowest phenotypically active concentration [9]
active: phenotypically active [10] 1
3 µM: lowest phenotypically active concentration [1] | lowest phenotypically active concentration [2] | lowest phenotypically active concentration [3] | lowest phenotypically active concentration [4] | lowest phenotypically active concentration [7] | lowest phenotypically active concentration [8]

C[C@H]1COCCN1c1cc(C2(S(=O)(=O)C3CC3)CC2)nc(-c2ccc(NC(=S)NCCO)cc2)n1
1 µM: lowest phenotypically active concentration [4]
active: phenotypically active [10] 1
≤ 0.3 µM: lowest phenotypically active concentration [1] | lowest phenotypically active concentration [2] | lowest phenotypically active concentration [3] | lowest phenotypically active concentration [5] | lowest phenotypically active concentration [6] | lowest phenotypically active concentration [7] | lowest phenotypically active concentration [8] | lowest phenotypically active concentration [9]

CCc1cccc(CC)c1NC(=O)N1Cc2[nH]nc(NC(=O)c3ccc(N4CCN(C)CC4)cc3)c2C1
≤ 0.3 µM: lowest phenotypically active concentration [1] | lowest phenotypically active concentration [2] | lowest phenotypically active concentration [3] | lowest phenotypically active concentration [4]
1 µM: lowest phenotypically active concentration [5] | lowest phenotypically active concentration [6] | lowest phenotypically active concentration [7] | lowest phenotypically active concentration [8] | lowest phenotypically active concentration [9]
active: phenotypically active [10] 1

COc1cc(N2CCC(N3CCN(C)CC3)CC2)ccc1Nc1ncnc(Nc2ccccc2S(=O)(=O)C(C)C)n1
9 µM: lowest phenotypically active concentration [1] | lowest phenotypically active concentration [3] | lowest phenotypically active concentration [4] | lowest phenotypically active concentration [5] | lowest phenotypically active concentration [7] | lowest phenotypically active concentration [8] | lowest phenotypically active concentration [9]
active: phenotypically active [10] 1
3 µM: lowest phenotypically active concentration [2] | lowest phenotypically active concentration [6]

COc1cc(Br)c(Nc2nc(-c3c(C)nc4ncccn34)cs2)c(Br)c1
1 µM: lowest phenotypically active concentration [1] | lowest phenotypically active concentration [2] | lowest phenotypically active concentration [3] | lowest phenotypically active concentration [4] | lowest phenotypically active concentration [5] | lowest phenotypically active concentration [6] | lowest phenotypically active concentration [7] | lowest phenotypically active concentration [9]
3 µM: lowest phenotypically active concentration [8]
active: phenotypically active [10] 1

O=C(OC12CC3CC(CC(C3)C1)C2)c1ccc(NCc2cc(O)ccc2O)cc1 [Adaphostin]
1 µM: lowest phenotypically active concentration [1] | lowest phenotypically active concentration [5] | lowest phenotypically active concentration [6] | lowest phenotypically active concentration [7] | lowest phenotypically active concentration [9]
active: phenotypically active [10] 1
3 µM: lowest phenotypically active concentration [2] | lowest phenotypically active concentration [3] | lowest phenotypically active concentration [4] | lowest phenotypically active concentration [8]

COc1ccc(-c2ccc3ncc4c(c3c2)n(-c2ccc(N3CCNCC3)c(C(F)(F)F)c2)c(=O)n4C)cn1
≤ 0.3 µM: lowest phenotypically active concentration [1] | lowest phenotypically active concentration [2] | lowest phenotypically active concentration [3] | lowest phenotypically active concentration [4] | lowest phenotypically active concentration [5] | lowest phenotypically active concentration [6] | lowest phenotypically active concentration [7] | lowest phenotypically active concentration [8] | lowest phenotypically active concentration [9]
active: phenotypically active [10] 1

Cc1c(CN2CCN(C(=O)[C@H](C)O)CC2)sc2c(N3CCOCC3)nc(-c3cnc(N)nc3)nc12
≤ 0.3 µM: lowest phenotypically active concentration [1] | lowest phenotypically active concentration [2] | lowest phenotypically active concentration [3] | lowest phenotypically active concentration [4] | lowest phenotypically active concentration [5] | lowest phenotypically active concentration [6] | lowest phenotypically active concentration [7] | lowest phenotypically active concentration [8] | lowest phenotypically active concentration [9]
active: phenotypically active [10] 1
